According to PubChem BioAssay AID1159580 (chemical genetic matrix, 2015):
Among all 5,500 compounds or so, about 2,000 (36%) were called active. Not shown: some 18% with an inconclusive outcome. Rule as the data show it: active = normalized growth mostly below about 0.91 (no sharp cut-off); inconclusive = no clear call, values can overlap the other calls; inactive = mostly above about 0.92. The list shows a part of the results.

Experiment: chemical genetic growth profiling, strain panel (AID 1159580);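 also: tested at 20 µM; growth read once vehicle control cultures reached saturation at 30 °C; 1 = growth at the plate median or of vehicle wells; lower values mean less growth of the strain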
Conditions: growth OD

Measured: normalized growth

CNNC
inactive: S. cerevisiae deletion strains, locus YJR075W, strain HOC1, active compounds read low 1.02 | S. cerevisiae deletion strains, locus YKL009W, strain mrt4, active compounds read low 0.981 | S. cerevisiae deletion strains, locus YKL068W, active compounds read low 1.01 | S. cerevisiae deletion strains, locus YKL085W, strain MDH1 (second series), active compounds read low 1.01 | S. cerevisiae deletion strains, locus YKL085W, strain MDH1, active compounds read low 1.01 | S. cerevisiae deletion strains, locus YKL160W, strain elf1, active compounds read low 0.99 | S. cerevisiae deletion strains, locus YKL190W, strain CNB1, active compounds read low 1.02 | S. cerevisiae deletion strains, locus YKR001C, strain vps1, active compounds read low 1.01 | S. cerevisiae deletion strains, locus YKR026C, strain gcn3, active compounds read low 1.02 | S. cerevisiae deletion strains, locus YKR091W, strain srl3, active compounds read low 1.02 | S. cerevisiae deletion strains, locus YLL001W, strain dnm1, active compounds read low 1.02 | S. cerevisiae deletion strains, locus YLL026W, active compounds read low 1 | S. cerevisiae deletion strains, locus YLL041C, strain sdh2, active compounds read low 1.02 | S. cerevisiae deletion strains, locus YLR027C, strain aat2, active compounds read low 1.01 | S. cerevisiae deletion strains, locus YLR039C, strain RIC1, active compounds read low 1.09 | S. cerevisiae deletion strains, locus YLR058C, strain SHM2, active compounds read low 1.02 | S. cerevisiae deletion strains, locus YLR102C, strain apc9, active compounds read low 0.998 | S. cerevisiae deletion strains, locus YLR221C, strain rsa3, active compounds read low 1.01 | S. cerevisiae deletion strains, locus YLR258W, strain gsy2, active compounds read low 1.01 | S. cerevisiae deletion strains, locus YLR262C, strain YPT6 (second series), active compounds read low 1.01 | S. cerevisiae deletion strains, locus YLR262C, strain YPT6, active compounds read low 1.09 | S. cerevisiae deletion strains, locus YLR268W, strain sec22, active compounds read low 1.02 | S. cerevisiae deletion strains, locus YLR320W, strain mms22, active compounds read low 1.01 | S. cerevisiae deletion strains, locus YLR330W, strain CHS5, active compounds read low 1.02 | S. cerevisiae deletion strains, locus YLR342W, strain FKS1 (second series), active compounds read low 1.01 | S. cerevisiae deletion strains, locus YLR342W, strain FKS1, active compounds read low 1.01 | S. cerevisiae deletion strains, locus YLR357W, strain rsc2, active compounds read low 0.986 | S. cerevisiae deletion strains, locus YLR370C, strain arc18, active compounds read low 1.01 | S. cerevisiae deletion strains, locus YLR371W, strain rom2, active compounds read low 1 | S. cerevisiae deletion strains, locus YLR384C, strain iki3, active compounds read low 1.01 | S. cerevisiae deletion strains, locus YLR418C, strain cdc73, active compounds read low 0.997 | S. cerevisiae deletion strains, locus YML016C, strain PPZ1, active compounds read low 1.02 | S. cerevisiae deletion strains, locus YML032C, strain rad52, active compounds read low 0.97 | S. cerevisiae deletion strains, locus YML120C, strain ndi1, active compounds read low 1.03 | S. cerevisiae deletion strains, locus YML124C, strain tub3, active compounds read low 1.01 | S. cerevisiae deletion strains, locus YMR058W, strain fet3, active compounds read low 1.01 | S. cerevisiae deletion strains, locus YMR078C, strain ctf18, active compounds read low 0.994 | S. cerevisiae deletion strains, locus YMR125W, strain sto1, active compounds read low 1 | S. cerevisiae deletion strains, locus YMR129W, active compounds read low 0.999 | S. cerevisiae deletion strains, locus YMR205C, strain PFK2, active compounds read low 1.02 | S. cerevisiae deletion strains, locus YMR223W, strain ubp8, active compounds read low 1 | S. cerevisiae deletion strains, locus YMR231W, strain pep5, active compounds read low 1.01 | S. cerevisiae deletion strains, locus YMR263W, strain SAP30, active compounds read low 1.03 | S. cerevisiae deletion strains, locus YMR307W, strain GAS1, active compounds read low 1.04 | S. cerevisiae deletion strains, locus YNL067W, strain RPL9B, active compounds read low 1.03 | S. cerevisiae deletion strains, locus YNL071W, strain lat1, active compounds read low 0.989 | S. cerevisiae deletion strains, locus YNL128W, strain TEP1, active compounds read low 1.03 | S. cerevisiae deletion strains, locus YNL153C, strain GIM3, active compounds read low 1.03 | S. cerevisiae deletion strains, locus YNL209W, strain ssb2, active compounds read low 1.01 | S. cerevisiae deletion strains, locus YNL233W, strain BNI4, active compounds read low 1.03 | S. cerevisiae deletion strains, locus YNL248C, strain rpa49, active compounds read low 1.03 | S. cerevisiae deletion strains, locus YNL250W, strain rad50, active compounds read low 0.997 | S. cerevisiae deletion strains, locus YNL271C, strain bni1, active compounds read low 1.01 | S. cerevisiae deletion strains, locus YNL298W, strain CLA4, active compounds read low 0.994 | S. cerevisiae deletion strains, locus YNL307C, strain MCK1, active compounds read low 0.998 | S. cerevisiae deletion strains, locus YNL322C, strain KRE1 (second series), active compounds read low 1.02 | S. cerevisiae deletion strains, locus YNL322C, strain KRE1, active compounds read low 1.03 | S. cerevisiae deletion strains, locus YNR049C, strain mso1, active compounds read low 1 | S. cerevisiae deletion strains, locus YNR052C, strain pop2, active compounds read low 0.994 | S. cerevisiae deletion strains, locus YOL006C, strain TOP1, active compounds read low 1.08 | S. cerevisiae deletion strains, locus YOL012C, strain htz1 1.09 | S. cerevisiae deletion strains, locus YOL147C, strain pex11, active compounds read low 0.995 | S. cerevisiae deletion strains, locus YOR001W, strain rrp6, active compounds read low 1.02 | S. cerevisiae deletion strains, locus YOR061W, strain CKA2, active compounds read low 1.02 | S. cerevisiae deletion strains, locus YOR069W, strain VPS5, active compounds read low 1.01 | S. cerevisiae deletion strains, locus YOR070C, strain gyp1, active compounds read low 1.01 | S. cerevisiae deletion strains, locus YOR080W, strain dia2, active compounds read low 0.99 | S. cerevisiae deletion strains, locus YOR083W, strain WHI5, active compounds read low 1.01 | S. cerevisiae deletion strains, locus YOR106W, strain vam3, active compounds read low 1.02 | S. cerevisiae deletion strains, locus YOR136W, strain idh2, active compounds read low 0.994 | S. cerevisiae deletion strains, locus YOR144C, strain elg1, active compounds read low 1 | S. cerevisiae deletion strains, locus YOR184W, strain ser1, active compounds read low 1 | S. cerevisiae deletion strains, locus YOR265W, strain rbl2, active compounds read low 1.02 | S. cerevisiae deletion strains, locus YOR270C, strain vph1, active compounds read low 1.1 | S. cerevisiae deletion strains, locus YOR290C, strain snf2, active compounds read low 1.03 | S. cerevisiae deletion strains, locus YOR316C, strain cot1, active compounds read low 1.01 | S. cerevisiae deletion strains, locus YPL051W, strain arl3, active compounds read low 1 | S. cerevisiae deletion strains, locus YPL055C, strain LGE1, active compounds read low 1.06 | S. cerevisiae deletion strains, locus YPL078C, strain atp4, active compounds read low 1.01 | S. cerevisiae deletion strains, locus YPL106C, strain sse1, active compounds read low 1 | S. cerevisiae deletion strains, locus YPL240C, strain hsp82, active compounds read low 1.01 | S. cerevisiae deletion strains, locus YPL241C, strain CIN2, active compounds read low 1.02 | S. cerevisiae deletion strains, locus YPR119W, strain clb2, active compounds read low 1 | S. cerevisiae deletion strains, locus YPR141C, strain kar3, active compounds read low 1.01 | S. cerevisiae deletion strains, locus YPR163C, strain tif3, active compounds read low 0.994 | S. cerevisiae deletion strains, locus YPR167C, strain met16, active compounds read low 1 | S. cerevisiae deletion strains, strain wtn01, active compounds read low 1.02 | S. cerevisiae strains, strain wild type, active compounds read low 1.01
